High-throughput results from PubChem.
HP1b binding inh: blocks HP1-beta chromodomain binding to methylated histone tails; P83916; AlphaScreen HP1-beta / biotin-H3K9me3 peptide binding; Potency, µM (series often up to 114 µM), most hits filed as inhibitors; actives 0.56% (n = 390,000); AID 540317; also: nearly all actives have a fitted effect of over 70% in size
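Compound inhibition of the preformed complex between 50 nM HP1-beta and 50 nM biotinylated H3K9me3 peptide was read by AlphaScreen. Buffer was PBS pH 7.4 with 0.01% Tween-20. Incubations ran 30 min at room temperature, with 10 ug/mL donor/acceptor beads.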
PLK1 PBD block: inhibitors of human PLK1 polo-box domain binding; Plk1 PBD binding of FITC phosphopeptide, fluorescence polarization; P53350; Potency, µM, usual class: inhibitors; actives 2.8% (n = 360,000); also: series mostly up to about 57 µM; nearly all actives have a fitted effect of over 65% in size
Target sequence (P53350 whole entry, looked up, the tested form may be a part): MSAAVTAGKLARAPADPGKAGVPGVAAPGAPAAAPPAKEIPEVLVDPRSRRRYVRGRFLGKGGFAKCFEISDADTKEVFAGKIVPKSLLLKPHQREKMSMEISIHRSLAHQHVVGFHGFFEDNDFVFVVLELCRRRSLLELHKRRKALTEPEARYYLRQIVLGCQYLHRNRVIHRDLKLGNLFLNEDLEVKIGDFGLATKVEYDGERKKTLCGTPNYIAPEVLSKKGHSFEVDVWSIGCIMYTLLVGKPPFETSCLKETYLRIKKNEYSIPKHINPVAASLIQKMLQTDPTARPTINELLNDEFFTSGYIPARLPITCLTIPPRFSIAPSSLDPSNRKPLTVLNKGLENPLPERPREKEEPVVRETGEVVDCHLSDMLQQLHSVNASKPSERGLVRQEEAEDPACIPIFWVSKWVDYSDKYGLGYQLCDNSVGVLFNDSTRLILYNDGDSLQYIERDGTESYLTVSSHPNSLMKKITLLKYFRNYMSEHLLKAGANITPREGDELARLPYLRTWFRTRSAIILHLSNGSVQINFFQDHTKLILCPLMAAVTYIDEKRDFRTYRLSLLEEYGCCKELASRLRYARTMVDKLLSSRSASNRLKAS
BAZ2B block: BAZ2B (human) inhibition; AlphaScreen BAZ2B-H3K14Ac peptide displacement; Potency, µM (titrated, usually from 114 µM), usual class: inhibitors; actives 4.4% (n = 360,000); AID 504333; also: nearly all actives have a fitted effect of over 60% in size
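In this displacement format the biotinylated H3(5-23) peptide acetylated at Lys14 serves as ligand at 50 nM, with BAZ2B at 50 nM in PBS pH 7.4 containing 0.01% Tween-20. Donor and acceptor beads are 10 ug/mL final.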
JMJD2A Tudor: inhibitors of human JMJD2A Tudor domain. Potency, µM (series often up to 114 µM), hits mostly inhibitors. AlphaScreen JMJD2A-Tudor / H3K4me3 peptide binding. O75164. actives 4.4% (n = 390,000); also: nearly all actives have a fitted effect of over 50% in size
G9a inh: G9a (human) methyltransferase inhibition. Q96KQ7. G9a H3K9 monomethylation, AlphaScreen, 2 h. Potency, µM (titrated, usually from 102 µM), most hits filed as inhibitors. actives 8.8% (n = 350,000). AID 504332; also: nearly all actives have a fitted effect of over 75% in size
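Methyltransferase reactions run at room temperature for 2 h (20 nM enzyme, 500 nM biotin-H3K9 peptide, 20 uM SAM) after a 15 min compound preincubation; product detected by AlphaScreen beads and anti-H3K9me1 antibody.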
ALOX12 inh: inhibitors of human 12S-lipoxygenase ALOX12 | P18054 | purified 12hLO, xylenol orange hydroperoxide absorbance | AID 1671190 | Potency, µM (doses to about 108 µM), hits mostly inhibitors | actives 1.1% (n = 580,000)
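Purified human 12hLO at 150 nM in 25 mM Hepes, 0.01% Triton X-100, pH 7.0, preincubated 15 min at room temperature with compound. Reaction started with 40 uM arachidonic acid, 30 min at room temperature. Hydroperoxide measured by Fe-xylenol orange, 573/405 nm absorbance ratio.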
A number is an active result; n = inactive; u = inconclusive; x = no result shown; [ ] = dose if it differs, or a comment. Hits are enriched below; roughly 9% of the tested compounds scored in any of these assays. Calls follow the shape of the dose curve; as a rule, active = well fitted curve in the direction sought with a large enough effect; inconclusive = small, poorly fitted or top-dose-only effect, or another doubt; inactive = no such curve, though single readings can be large; an effect the other way counts as inactive or inconclusive.

SMILES	HP1b binding inh	PLK1 PBD block	BAZ2B block	JMJD2A Tudor	G9a inh	ALOX12 inh
CS(=O)(=O)Nc1nnc(SCC(=O)N(c2ccccc2)c2ccccc2)s1	n	n	n	n	50µM	n
N/C(=N\OC(=O)c1ccc(Cl)cc1)c1ccccn1	n	n	n	n	x	n
COc1ccccc1CNC(=O)C12CC3CC(CC(C3)C1)C2	n	27µM	n	79µM	x	u
COc1cc2c(cc1C=O)OCCCO2	x	x	x	x	x	n
O=C(O)C(c1c[nH]c2ccc(Cl)cc12)N1CCN(c2ccc(F)cc2)CC1 (stereo not given)	x	x	x	x	x	n
Cc1ccc(Nc2nnc(SCC(=O)Nc3ncc(C(F)(F)F)cc3Cl)s2)cc1	n	n	n	n	7.1µM	n
c1ccc(C2Nc3cccc4cccc(c34)N2)cc1	u	27µM	u	u	13µM	u
O=C1CCCC2=C1C(c1ccccc1)C1C(=O)c3ccccc3C1=N2 (stereo not given)	u	n	u	u	u	n
O=C(NC[C@H]1O[C@@H](CO)[C@@H](O)[C@H]1N1CCCC1)c1ccccc1	x	x	x	x	x	n
O=C(NCC(O)COc1ccc(C(F)(F)F)cc1)C1CCC1 (stereo not given)	x	x	x	x	x	n
C#CCOCCOCCOCCNc1nc(N2CCN(C(=O)[C@H](CCCCN)n3cc([C@@H](N)CC(C)C)nn3)CC2)nc(N2CCN(C(=O)[C@H](Cc3ccc(O)cc3)n3cc([C@@H](N)CC(C)C)nn3)CC2)n1	n	n	56.2µM	79.4µM	n[12.7 µM]	x
O=C(Nc1ccc(Cl)cn1)c1cccc(S(=O)(=O)N2CCOCC2)c1	n	n	n	n	u	u
O=C(Nc1ccc(F)cc1)N[C@@H]1CC[C@@H](CCn2cc(-c3ccc(F)cc3)nn2)O[C@@H]1CO	x	n	x	x	x	u
O=C(OCCNC(=O)c1cc2ccccc2oc1=O)c1cccnc1	n	n	n	n	u	n
CCOc1ccc(OCC)c(Nc2ncncc2-c2nc(-c3ccccc3)no2)c1	x	x	x	x	x	n
S=c1[nH]nc(COc2ccccc2)n1/N=C/c1ccc(Cl)cc1	n	27µM	n	n	7.1µM	n
C/C(=C/CCC(C)C1CCC2(C)C3CCC4C(C)(C)C(=O)CCC4(C)C3=CCC12C)C(=O)O (stereo not given)	x	x	50.1µM	x	n	x
CC(C)CC(COCc1ccc([N+](=O)[O-])cc1)N1CCN(C(=O)c2ccc(C(F)(F)F)cc2)CCC1=O (stereo not given)	n	n	u	n	50.1µM	n
COc1cc2cc(C#N)c(SCC(=O)OC(C)C)nc2cc1OC	n	x	x	n	x	x
O=C(CSc1nnc(NC(=O)c2ccccc2C(=O)O)s1)Nc1ccccc1Cl	n	u	n	n[11.4 µM]	u	u
NC(=O)c1oc2ccccc2c1NC(=O)C1CC(=O)N(c2ccccc2)C1 (stereo not given)	n	n	n	n	45µM	n
COc1ccc(C(=O)NNC(=S)NC(=O)c2ccco2)cc1	n	n	n	n	u	n
CN(C)c1ncc(C2=C(Cl)C(=O)C(N3CCCC3)=C(Cl)C2=O)s1	n	7.5µM	x	11µM	x	u
CN1CCCCCC1=Nc1ccccc1C#N	13µM	n	45µM	1.8µM	u	n
O=C(COC(=O)c1ccccc1)NCc1ccco1	n	n	50.1µM	u	n	n
OC(C#CCN1CCCCCC1)(c1ccccc1)c1cccnc1 (stereo not given)	n	n	n	n	18µM	n
